# Source: PubChem BioAssay AID2685 (National Center for Advancing Translational Sciences (NCATS), 2010)
# Out of some 320,000 compounds screened, about 2,100 (0.66%) were called active. Not shown: some 53% with an inconclusive outcome. Calls come from the whole dose curve; as a rule, active = well fitted inhibition curve with a large enough effect in the signal ratio, with a control signal flat (not every such curve was filed as active); inconclusive = small, poorly fitted or top-dose-only effect, or effect the other way, or a change in a side signal; inactive = flat fitted curve, though single readings scatter; the % refers to the signal ratio. The list comes from a sample in which actives are over-represented; it also holds similar structures and randomly drawn compounds.
# Assay: qHTS Assay for Lipid Storage Modulators in Drosophila S3 Cells;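 for cell number change: cells counted by Cell Tracker Red CMTPX staining in the red channel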; for lipid storage change, negative = inhibition: % is set by controls: 0 for no effect and ±100 for the full control effect
# Details: BODIPY lipid droplet fluorescence, 18-24 h, cells fed with added oleic acid; cell number change: measured here: cell count max response; series mostly up to 46.1 µM; lipid storage change, negative = inhibition: at the top concentration
# Outline: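 Drosophila S3 cells loaded with oleic acid (400 uM, as added) and compounds at several concentrations; lipid droplets imaged by 488-nm laser-scanning cytometry, 500–530 nm intensity and object ratio to cell channel. Percent activity normalized to 20 uM Triacsin C.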
# Potency is the fitted concentration of half-maximal effect.
SMILES,Potency,cell number change,"lipid storage change, negative = inhibition",outcome
CC(C(=O)NC1CCS(=O)(=O)C1)N1C(=O)/C(=C/c2ccc(Cl)cc2)SC1=S (centres undefined),20.6 µM (active),-12.5%,–,–
CCCCCN(C(=O)CN1CCC(Cc2ccccc2)CC1)c1c(N)n(CCCC)c(=O)[nH]c1=O,–,27.6%,11.8% (inactive),–
Cc1nc2nc(NC(=O)c3ccco3)nn2c(C)c1Cl,–,16.3%,6.53% (inactive),–
COc1ccc(N=C2S/C(=C\c3cc(C)n(C)c3C)C(=O)N2C)cc1,–,20.4%,-14.9% (inactive),–
O=C(Nc1ccc(F)cc1)N1CCOCC1,20.6 µM (active),-6.86%,–,–
COc1ccc(C(=O)/C=C/c2ccc(O)cc2)cc1,–,-17.3%,1.73% (inactive),–
O=C(OCCc1cc2ccccc2c(=O)o1)c1cccc(Br)c1,0.13 µM (active),-23.3%,–,–
CN(C(=O)/C=C/c1ccc([N+](=O)[O-])s1)c1ccccc1,–,5.5%,-2.6% (inactive),–
N#Cc1ncc(Cc2ccccc2)nc1C#N,7.31 µM (active),-22.9%,–,–
O=C(N/C(=C/c1ccccc1)C(=O)N1CCCCCC1)c1ccccc1,–,10.3%,0.572% (inactive),–
Cc1nc2ccccc2n1Cc1ccccc1,–,-17%,-4.71% (inactive),–
COCCOc1ccc(C(F)(F)F)cc1NC(=O)COC(=O)c1c(C)noc1C,–,-13.3%,-14% (inactive),–
Cc1cc2oc(C(=O)N3CCN(CCc4ccccn4)CC3)c(C)c2cc1C,–,–,–,inactive
CSc1nc(-c2ccccc2)nc(C(Cl)Cl)n1,8.2 µM (active),-22.1%,–,–
COc1ccc(-n2ncc(C(C)NS(=O)(=O)c3cc(F)ccc3C)c2C)cc1 (centres undefined),9.2 µM (active),-20.2%,–,–
N#CCCNC(=O)Cn1c(COc2ccc(Cl)cc2)nc2ccccc21,–,6.47%,15% (inactive),–
COC(=O)c1ccc(NC(=O)CCNS(=O)(=O)c2cccc3nonc23)cc1,–,6.69%,–,inactive
CCC(=O)N(CCC(c1ccccc1)c1ccco1)Cc1cccs1 (centres undefined),–,1.01%,3.42% (inactive),–
O=C(NCC1CCCN1S(=O)(=O)c1ccccc1)C(=O)NC1CC1 (centres undefined),–,–,–,inactive
Oc1ccc(C[C@@H]2CNCCN2CCc2cccc3ccccc23)cc1,–,-30.1%,9.05% (inactive),–
CC1CCCCN1S(=O)(=O)c1ccc2c(c1)CCN2C(=O)C1CC1 (centres undefined),10.3 µM (active),-5.7%,–,–
CCOC(=O)C(NC(=O)N1CCCCC1)(c1ccccc1)C(F)(F)F (centres undefined),–,-0.413%,-12.7% (inactive),–
CCCCC1C(=O)CC[C@H]2[C@@H]1CC(=O)[C@@H]2C/C=C\CCCC(=O)O (some centres undefined),9.2 µM (active),-6.62%,–,–
O=C(O)CCC(=O)N1CCc2cc(S(=O)(=O)NCc3ccc(Cl)cc3)ccc21,–,–,2.28% (inactive),–

SMILES,Potency,cell number change,"lipid storage change, negative = inhibition",outcome
O=C(NNc1cccc(Cl)n1)Nc1ccc(Cl)cc1,–,-10.7%,17.2% (inactive),–
N#Cc1nc(Cc2ccccc2)oc1N1CCCC1,–,-9.44%,-16.8% (inactive),–
COc1cc(NC(=O)c2ccco2)c(C(=O)O)cc1OC,–,5.35%,–,inactive
CC1(OC(=O)C2CCCC2)C(=O)C=C2C=C(c3ccsc3)N(CCCCO)C=C2C1=O (centres undefined),–,-2.75%,-0.0639% (inactive),–
Cn1c(N)c(C(=O)COC(=O)c2ccc(Cl)c(S(=O)(=O)N3CCCC3)c2)c(=O)n(C)c1=O,–,1.25%,-8.77% (inactive),–
O=C(Nc1cccc(C(F)(F)F)c1)c1ccc(-n2cncn2)nc1,–,5.24%,-0.0627% (inactive),–
CSc1ccc(CN(C)C(=O)CSCC(=O)Nc2cc(C)on2)cc1,–,13.3%,–,inactive
c1ccc(-c2csc3ncnc(NCCN4CCOCC4)c23)cc1,–,-69.5%,-15.7% (inactive),–
Cc1cccc(-n2cc(-c3ccccc3)c3c(N4CCOCC4)ncnc32)c1,–,18.2%,8.58% (inactive),–
COC(=O)[C@H](CC(C)C)NC(=O)CCc1nnc(COc2ccccc2)o1,18.4 µM (active),-24.9%,–,–
CCc1nnc(NS(=O)(=O)c2ccc(NC(=O)c3ccco3)cc2)s1,–,-17.4%,–,inactive
CC(C)c1c(C(=O)N/N=C/c2ccccc2OCc2c(F)cccc2Cl)nnn1-c1nonc1N,–,–,–,inactive
CN(CC(=O)NCc1ccc(F)cc1)S(=O)(=O)c1ccc2c(c1)c(=O)n(C)c(=O)n2C,–,–,–,inactive
N#C/C(=C\c1ccc(Oc2ccc(C(F)(F)F)cc2[N+](=O)[O-])cc1)c1nc2ccccc2[nH]1,–,-10.6%,-16.1% (inactive),–
O=C(COc1ccc(F)cc1)NCCCn1ccnc1,25.9 µM (active),-6.85%,–,–
Cc1nc2ccccc2nc(C)c1=NO,–,8.5%,–,inactive
O=C(CCN1c2ccccc2Sc2ccccc21)Oc1ccccc1,–,-0.775%,1.68% (inactive),–
CCCCc1nnc(NC(=O)C(C)Sc2nc(O)c(Cc3ccccc3)c(=O)[nH]2)s1 (centres undefined),–,-6.85%,-12.5% (inactive),–
COc1cccc(C(=O)COC(=O)C(C)N2C(=O)c3ccccc3C2=O)c1 (centres undefined),–,8.05%,2.36% (inactive),–
CC(=O)c1ccc(NC(=O)CN(C)CC(=O)Nc2cccc(F)c2)cc1,–,10.5%,7.62% (inactive),–
CC(C)N1CC2=C(OC(N)=C(C#N)C2c2cccnc2)/C(=C/c2cccnc2)C1 (centres undefined),–,-0.305%,11.8% (inactive),–
Cc1ccc(-n2nc(C)c3c(C)c(CCC(=O)O)c(C)nc32)cc1C,–,9.26%,-1.95% (inactive),–
CC(=O)Nc1ccc(C(=O)OCC(=O)N2CCC(Cc3ccccc3)CC2)cc1,2.91 µM (active),-6.23%,–,–
